Assay results from PubChem BioAssay AID1159580 (chemical genetic matrix, 2015).
Several values for one entry are separate records, joined by “and”; a condition that tells them apart may be missing. Equal values may be shown once. About 2,000 (36%) of roughly 5,500 compounds were called active. Roughly 18% stayed inconclusive and do not appear here. Cut-off read from the data, not from the text of the source: active = normalized growth mostly below about 0.91 (no sharp cut-off); inconclusive = no clear call, values can overlap the other calls; inactive = mostly above about 0.92. Some of the results follow.

Experiment: chemical genetic growth profiling, strain panel (AID 1159580);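 note: tested at 20 µM; growth read once vehicle control cultures reached saturation at 30 °C; 1 = growth at the plate median or of vehicle wells; lower values mean less growth of the strain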
Details: S. cerevisiae deletion strains, growth OD

Measured: normalized growth

CC(=O)NO
active: locus YBR021W, strain FUR4, stronger effect = lower value 0.604
inactive: locus YAL013W, strain DEP1, stronger effect = lower value 0.955 | locus YAL021C, strain ccr4, stronger effect = lower value 0.968 | locus YAL026C, strain drs2, stronger effect = lower value 0.997 | locus YAL030W, strain snc1, stronger effect = lower value 0.99 | locus YBL061C, strain skt5, stronger effect = lower value 0.969 | locus YBR009C, strain hhf1, stronger effect = lower value 0.942 | locus YBR023C, strain chs3, stronger effect = lower value 0.964 | locus YBR171W, strain sec66, stronger effect = lower value 0.963 | locus YBR229C, strain ROT2, stronger effect = lower value 1.01 | locus YBR231C, strain swc5, stronger effect = lower value 0.995 | locus YBR279W, strain paf1, stronger effect = lower value 0.973 | locus YCL011C, strain gbp2, stronger effect = lower value 0.949 | locus YCL016C, strain dcc1, stronger effect = lower value 0.937 | locus YCL029C, strain bik1, stronger effect = lower value 0.999 | locus YCL061C, strain MRC1, stronger effect = lower value 0.968 | locus YCL069W, strain vba3, stronger effect = lower value 0.974 | locus YCR088W, strain abp1, stronger effect = lower value 0.979 | locus YDL005C, strain med2, stronger effect = lower value 0.982 | locus YDL035C, strain GPR1, stronger effect = lower value 0.973 | locus YDL040C, strain nat1, stronger effect = lower value 0.979 | locus YDL074C, strain BRE1, stronger effect = lower value 0.977 | locus YDL101C, strain DUN1, stronger effect = lower value 1.02 | locus YDL185W, strain tfp1, stronger effect = lower value 0.992 | locus YDL192W, strain arf1, stronger effect = lower value 0.989 | locus YDR001C, strain nth1, stronger effect = lower value 0.982 | locus YDR069C, strain doa4, stronger effect = lower value 1.01 | locus YDR101C, strain arx1, stronger effect = lower value 1 | locus YDR137W, strain rgp1, stronger effect = lower value 0.948 | locus YDR150W, strain NUM1, stronger effect = lower value 0.991 | locus YDR159W, strain sac3, stronger effect = lower value 1 | locus YDR162C, strain NBP2, stronger effect = lower value 0.997 | locus YDR195W, strain ref2 0.984 | locus YDR297W, strain sur2, stronger effect = lower value 0.977 | locus YDR318W, strain mcm21, stronger effect = lower value 0.998 | locus YDR334W, strain swr1, stronger effect = lower value 0.976 | locus YDR335W, strain msn5, stronger effect = lower value 0.983 | locus YDR388W, stronger effect = lower value 0.984 | locus YDR392W, strain spt3, stronger effect = lower value 0.744 | locus YDR502C, strain sam2, stronger effect = lower value 0.973 | locus YEL003W, strain gim4, stronger effect = lower value 1 | locus YEL037C, strain rad23, stronger effect = lower value 0.977 | locus YEL061C, strain CIN8 (second series), stronger effect = lower value 0.985 | locus YEL061C, strain CIN8, stronger effect = lower value 1.01 | locus YER015W, strain faa2, stronger effect = lower value 0.975 | locus YER016W, strain bim1, stronger effect = lower value 0.996 | locus YER110C, stronger effect = lower value 0.987 | locus YER111C, strain swi4, stronger effect = lower value 0.965 | locus YER155C, strain BEM2 (second series), stronger effect = lower value 0.996 | locus YER155C, strain BEM2, stronger effect = lower value 1.03 | locus YER167W, strain BCK2, stronger effect = lower value 1.02 | locus YFR010W, strain ubp6, stronger effect = lower value 0.974 | locus YGL078C, strain dbp3, stronger effect = lower value 0.997 | locus YGL086W, strain mad1, stronger effect = lower value 0.991 | locus YGL167C, strain pmr1, stronger effect = lower value 0.978 | locus YGL173C, strain kem1, stronger effect = lower value 0.984 | locus YGL227W, strain vid30, stronger effect = lower value 0.974 | locus YGL240W, strain doc1, stronger effect = lower value 0.963 | locus YGL248W, strain PDE1, stronger effect = lower value 0.97 | locus YGL253W, strain hxk2, stronger effect = lower value 0.965 | locus YGR135W, strain pre9, stronger effect = lower value 0.907 | locus YGR252W, strain gcn5, stronger effect = lower value 0.797 | locus YHR013C, strain ard1, stronger effect = lower value 0.888 | locus YHR027C, strain rpn1, stronger effect = lower value 0.999 | locus YHR030C, strain SLT2, stronger effect = lower value 0.94 and 0.998 | locus YHR079C, strain IRE1 (second series), stronger effect = lower value 0.997 | locus YHR079C, strain IRE1, stronger effect = lower value 0.975 | locus YHR094C, strain hxt1, stronger effect = lower value 0.997 | locus YHR129C, strain ARP1, stronger effect = lower value 1 | locus YHR142W, strain chs7, stronger effect = lower value 0.915 | locus YHR200W, strain rpn10, stronger effect = lower value 0.991 | locus YIL066C, strain RNR3, stronger effect = lower value 0.979 | locus YIL073C, strain SPO22, stronger effect = lower value 0.898 | locus YIL125W, strain kgd1, stronger effect = lower value 0.99 | locus YIR030C, strain dcg1, stronger effect = lower value 1 | locus YJL092W, strain hpr5, stronger effect = lower value 0.974 | locus YJL095W, strain BCK1 (second series), stronger effect = lower value 0.98 | locus YJL115W, strain asf1, stronger effect = lower value 0.954 | locus YJL129C, strain trk1, stronger effect = lower value 0.962 | locus YJL134W, strain LCB3, stronger effect = lower value 1.01 | locus YJL154C, strain vps35, stronger effect = lower value 0.983 | locus YJL164C, strain tpk1, stronger effect = lower value 0.966 | locus YJL166W, strain qcr8, stronger effect = lower value 0.931 | locus YJL168C, strain set2, stronger effect = lower value 0.993 | locus YJL187C, strain SWE1 (second series), stronger effect = lower value 0.954
0.748 (active) and 1 (inactive): locus YJL095W, strain BCK1, stronger effect = lower value
